This excerpt belongs to a sample that is enriched for hits.
RBX1-CUL1 inh: inhibitors of human ROC1-CUL1 ubiquitin ligase activity; E3 ubiquitin-protein ligase RBX1 (Homo sapiens) + Cullin-1 (Homo sapiens), P62877+Q13616; in vitro K48 di-Ub FRET, acceptor:donor ratio, 45 min; inhibition, % at 10 µM; actives 0.6% (n = 140,000); AID 1347404, 2020; in the data active = inhibition above about 25%
Target sequence (P62877 whole entry, looked up): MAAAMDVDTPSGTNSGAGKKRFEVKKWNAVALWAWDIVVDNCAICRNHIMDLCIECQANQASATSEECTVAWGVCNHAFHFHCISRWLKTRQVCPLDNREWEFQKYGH
Target sequence (Q13616 whole entry, looked up): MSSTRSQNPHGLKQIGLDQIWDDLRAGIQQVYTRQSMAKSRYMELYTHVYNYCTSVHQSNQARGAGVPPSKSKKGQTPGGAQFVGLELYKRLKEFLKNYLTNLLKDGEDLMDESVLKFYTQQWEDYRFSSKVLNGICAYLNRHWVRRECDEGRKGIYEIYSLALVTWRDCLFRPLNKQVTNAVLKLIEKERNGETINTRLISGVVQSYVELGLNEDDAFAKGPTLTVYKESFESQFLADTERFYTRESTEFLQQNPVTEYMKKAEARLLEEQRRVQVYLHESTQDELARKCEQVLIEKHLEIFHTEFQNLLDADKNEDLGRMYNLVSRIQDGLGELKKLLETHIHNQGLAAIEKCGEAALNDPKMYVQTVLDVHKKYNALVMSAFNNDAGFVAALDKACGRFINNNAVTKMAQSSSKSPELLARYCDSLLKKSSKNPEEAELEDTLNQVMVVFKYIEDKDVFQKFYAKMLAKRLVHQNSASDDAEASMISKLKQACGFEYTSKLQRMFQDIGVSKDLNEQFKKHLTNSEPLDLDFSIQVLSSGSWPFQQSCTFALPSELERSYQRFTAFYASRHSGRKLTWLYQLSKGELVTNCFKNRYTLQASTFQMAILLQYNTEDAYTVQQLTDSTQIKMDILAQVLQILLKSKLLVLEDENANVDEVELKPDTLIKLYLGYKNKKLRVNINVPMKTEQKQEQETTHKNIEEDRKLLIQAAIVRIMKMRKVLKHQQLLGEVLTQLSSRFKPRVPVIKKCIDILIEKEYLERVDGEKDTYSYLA
Numbers without * were called inactive.

SMILES | RBX1-CUL1 inh
CN(Cc1ccccc1)C1CCCN(C(=O)/C=C/c2ccccc2)C1 (centres undefined) | 5.8
CCOC(=O)c1c(-n2c(C)cc(/C=C3\C(=O)NC(=S)N(c4ccccc4)C3=O)c2C)sc2c1CCCC2 | 49.1*
Brc1ccc(-c2cn3ccncc3n2)cc1 | 29.1*
COc1cc(C(=O)Nc2cccc(Cl)c2Cl)cc(OC)c1OC | 3.1
O=C1C(=O)c2ccccc2/C1=C\c1cccs1 | 6.1
CCOc1ccc(Br)cc1C(=O)N1CCCCC1 | -6.1
COc1cc2nc(N(C)C)c(CNC3CCCCCCC3)cc2c(OC)c1OC | 0.5
O=C(CSc1nnc(CNc2cccc(Cl)c2)o1)Nc1ccccc1 | 1.9
N=c1c2sc3nc(-c4cccs4)cc(C(F)(F)F)c3c2ncn1N | 38.7*
Cc1c(CN2CCN(CC(C)C)C(CCO)C2)c(=O)n(-c2ccccc2)n1C (centres undefined) | 1.1
CCOc1cc(/C=C2\C(=O)NN(c3ccccc3)C2=O)cc(Cl)c1OCCOc1cc(C)ccc1C | 43.5*
O=C1CCCN1CCC(=O)N1CCCC(CCc2ccc(F)c(F)c2)C1 (centres undefined) | -4.4
O=C1/C(=C\c2cccc(O)c2)SC(=S)N1c1ccccc1 | 4.1
COc1ccc(Br)cc1CNc1ccc(O)cc1 | 41.1*
COc1ccc2nc(NC(=O)CSC(=S)N3CCOCC3)sc2c1 | 1.7
CCCCOc1ccc(C(=O)Nc2ccc3oc(-c4ccc(OC)c(Cl)c4)nc3c2)cc1 | 0.5
COc1ccc2oc(=O)c(C(=O)NCCc3c(C)[nH]c4ccc(OC(F)(F)F)cc34)cc2c1 | 1.1
COC(=O)[C@@H]1C(c2ccccc2)N=C(c2ccccc2)[C@H]1C (some centres undefined) | 3.4
CCCC(C(=O)O)N1C(=O)/C(=C/c2ccc(F)cc2)SC1=S (centres undefined) | 7.4
CCOc1cc(/C=C2\C(=O)NN(c3ccc(Cl)cc3)C2=O)cc(I)c1O | 5.6
CC(=O)Oc1ccc(OC(C)=O)c2c1C1CCCCC1=C1CCCCC12 (centres undefined) | 1.9
CC(C)(C)c1ccc(C2Nc3cccc4cccc(c34)N2)cc1 | -7.4
COC(=O)c1c(C)sc(-c2c(-c3ccc4c(c3)OCCO4)[nH]c3c2c(=O)n(C)c(=O)n3C)c1O | 12.7
Fc1ccc(F)c(CN2CCCC(c3ccnc(SCCN4CCCC4)n3)C2)c1F (centres undefined) | -2.4
O=C(NCCC(c1ccccc1)c1ccccc1)C1CC12CCN(C(=O)c1ccc[n+]([O-])c1)CC2 (centres undefined) | 2.7
SMILES | RBX1-CUL1 inh
COc1cc(/C=C2/C(=O)NN(c3ccccc3)C2=O)cc(OC)c1O | 9.6
Cc1ccc2c(c1)c(-c1ccccc1)c(-c1ccccc1)n2CC(O)CN1CCN(c2ccccn2)CC1 (centres undefined) | -6.9
O=C(COc1ccc(-c2nc3c(cnn3Cc3cccnc3)[nH]2)cc1)N1CCCC1 | 12.9
CCC1CCc2c(sc(NC(=O)c3cc(-c4ccco4)nc4ccccc34)c2C(N)=O)C1 (centres undefined) | 42.7*
CCN1C(=O)/C(=C/c2ccc(F)c(Br)c2)SC1=S | 1.8
O=C(O)Cc1csc(Nc2ccc(Br)cc2)n1 | -9.0
O=C(CSc1ccccc1)Nc1ccc(O)c(C(=O)O)c1 | -4.6
COc1ccc2c(c1)C(=O)Cc1ccccc1S2 | 3.1
COc1ccccc1-c1cc(=O)c2cc(Br)cc(Br)c(=O)c2o1 | -0.8
Cc1nc2ccccc2c2c1CCS2 | 6.7
CCS(=O)(=O)Nc1ccc(F)c(Cl)c1 | -1.3
COc1ccccc1/C=C/C(=O)C1C=C(Br)C=C(Br)C(=O)C1=O (centres undefined) | 27.6*
CCOc1cc(CNc2ccc(O)cc2)cc(Br)c1OCc1ccc(Cl)cc1 | 75.7*
CC(=O)c1sc(N2C(=O)C(=O)C(C(=O)c3cc4ccccc4o3)C2c2ccc(F)cc2)nc1C (centres undefined) | -0.7
Cc1cccc2c(C(=O)O)cc(-c3ccc(-c4ccccc4)cc3)nc12 | -4.3
CCCOc1c(Cl)cc(C(=O)O)cc1OC | 2.8
O=c1c(Cl)c(N2CCN(CCO)CC2)cnn1-c1cccc(Cl)c1 | 9.3
Cc1[nH]n(-c2ccccc2)c(=O)c1C(c1cccc(OCc2ccc(Cl)cc2)c1)c1c(C)[nH]n(-c2ccccc2)c1=O | 10.2
CCc1ccc(CNc2ccc(C(=O)O)cc2)cc1 | -6.3
COc1cccc(/C=C2\C(=O)Nc3ccc(Br)cc32)c1 | 6.5
Cc1cc(C)cc(N2C(=O)NC(=O)/C(=C\c3ccc(Br)o3)C2=O)c1 | 94.1*
COc1ccc(-c2[nH]c3ccccc3c2C(C[N+](=O)[O-])c2ccc(C)cc2)cc1 (centres undefined) | 2.6
COc1ccccc1C(c1c(C)[nH]n(-c2ccccc2)c1=O)c1c(C)[nH]n(-c2ccccc2)c1=O | 26.8*
Nc1ccc2c(c1)C/C(=C/c1ccco1)C2=O | 30.6*

From PubChem BioAssay
